Of roughly 7,900 targets only a part is listed; those with a hit were picked by preference. About 0.6% of all pairs of compound and target were hits.
How the values were obtained:
Assay in all cases: log2 fold change, soluble protein after heating vs DMSO (PISA); higher = thermal stabilisation; K562 cells, 10 uM, 30 min; active = over 0.2 and 3.5 SD of the protein, either way, in both replicates (recomputed)
[1] = compound: CC1=C(C=C(C=C1)NC(=O)C2=CC(=CC=C2)C(C)(C)C#N)NC3=CC4=C(C=C3)N=CN(C4=O)C
Outline: (§1)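 K562 cells at 2×10^6 cells/mL were given 10 μM compound for 30 min. Aliquots then went through 3 min of heating across 48°C-58°C, were pooled, and were extracted in PBS with 0.5% NP-40 at 4°C, and the supernatant after 21,000xg for 90 min was quantified by TMTpro 16plex LC-MS/MS with channel sums equalised. Thermal stability relative to control samples, from duplicates, is given as log2 fold change.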

[2] = compound: CC1=C(C=C(C=C1)NC(=O)C2=CC(=CC=C2)N(C)C)NC(=O)C3=CC=C(C=C3)O
Outline: as §1

[3] = compound: CC1=CC=C(C=C1)SC2=C3C=C(SC3=CN=C2)C(=O)N
Outline: as §1

[4] = compound: CC1=NC(=CC=C1)C2=C(N=C(N2)C(C)(C)C)C3=CC4=NC=CN=C4C=C3
Outline: as §1

Nexturastat A = compound: CCCCN(Cc1ccc(C(=O)NO)cc1)C(=O)Nc1ccccc1 [Nexturastat A]
Outline: as §1

vemurafenib = compound: CCCS(=O)(=O)Nc1ccc(F)c(C(=O)c2c[nH]c3ncc(-c4ccc(Cl)cc4)cc23)c1F [vemurafenib]
Outline: as §1

[5] = compound: CCCS(=O)(=O)Nc1ccc(F)c(C(=O)c2c[nH]c3ncc(Cl)cc23)c1F
Outline: as §1

[6] = compound: CCCc1cc(C)[nH]c(=O)c1CNC(=O)c1cc(-c2ccnc(N3CCN(C)CC3)c2)cc2c1cnn2C(C)C
Outline: as §1

givinostat = compound: CCN(CC)Cc1ccc2cc(COC(=O)Nc3ccc(C(=O)NO)cc3)ccc2c1 [givinostat]
Outline: as §1

barasertib = compound: CCN(CCCOc1ccc2c(Nc3cc(CC(=O)Nc4cccc(F)c4)[nH]n3)ncnc2c1)CCOP(=O)(O)O [barasertib]
Outline: as §1

[7] = compound: CC[C@@H]1C(=O)N(C)c2cnc(Nc3ccc(C(=O)NC4CCN(C)CC4)cc3OC)nc2N1C1CCCC1
Outline: as §1

volasertib = compound: CC[C@@H]1C(=O)N(C)c2cnc(Nc3ccc(C(=O)N[C@H]4CC[C@H](N5CCN(CC6CC6)CC5)CC4)cc3OC)nc2N1C(C)C [volasertib]
Outline: as §1

[8] = compound: CC[C@H](C)N1C=C(C2=C(C=C(C=C21)C3=CN=C(C=C3)N4CCNCC4)C(=O)NCC5=C(C=C(NC5=O)C)C)C
Outline: as §1

epoxomicin = compound: CC[C@H](C)[C@@H](C(=O)N[C@@H]([C@@H](C)O)C(=O)N[C@@H](CC(C)C)C(=O)[C@]1(CO1)C)NC(=O)[C@H]([C@@H](C)CC)N(C)C(=O)C [epoxomicin]
Outline: as §1

[9] = compound: CCn1c(C(=O)N(C2CC2)C2CC2)cc2c3c(ncn3C)c(Nc3cc(C)n(C)n3)nc21
Outline: as §1

[10] = compound: CCn1cc(-c2ccnc3[nH]c(-c4cccc(CN(C)C)c4)cc23)c(-c2ccc(NC(=O)N(C)C)cc2)n1
Outline: as §1

[11] = compound: CN(C)CC(=O)Nc1ccc2[nH]c(=O)c3ccccc3c2c1
Outline: as §1

rosiglitazone = compound: CN(CCOC1=CC=C(C=C1)C[C@H]2C(=O)NC(=O)S2)C3=CC=CC=N3 (racemic) [rosiglitazone]
Outline: as §1

[12] = compound: CN1C2=C(C3=C1C(=O)N(N=C3)CC4=CC(=CC=C4)N)SC(=C2)S(=O)C
Outline: as §1

[13] = compound: CN1CCC(CNc2ccc3ncc(-c4cccc(OC(F)(F)F)c4)n3n2)CC1
Outline: as §1

Measured: log2 fold change

CDK1 (UniProt P06493)
Chain of UniProt P06493 (P06493 whole entry, looked up): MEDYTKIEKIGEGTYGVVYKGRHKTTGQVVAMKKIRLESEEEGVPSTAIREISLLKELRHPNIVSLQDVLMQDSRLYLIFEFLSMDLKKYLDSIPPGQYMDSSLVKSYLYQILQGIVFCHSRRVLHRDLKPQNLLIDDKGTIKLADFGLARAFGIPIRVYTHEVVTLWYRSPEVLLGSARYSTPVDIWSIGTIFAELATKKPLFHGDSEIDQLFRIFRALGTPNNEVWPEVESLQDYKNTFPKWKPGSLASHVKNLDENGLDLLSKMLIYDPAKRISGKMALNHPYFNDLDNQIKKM
inactive: [1] 0.017 | [2] -0.017 | [3] 0.004 | [4] 0.036 | Nexturastat A -0.015 | vemurafenib 0.029 | [5] 0.02 | [6] 0.001 | givinostat 0.048 | barasertib 0.001 | [7] -0.03 | volasertib -0.05 | [8] 0.017 | epoxomicin 0.055 | [9] -0.002 | [10] 0 | [11] 0.03 | rosiglitazone 0.032 | [12] 0.005 | [13] -0.108

CDC42BPA isoform 6 (UniProt Q5VT25)
Chain of UniProt Q5VT25 (Q5VT25 whole entry, looked up): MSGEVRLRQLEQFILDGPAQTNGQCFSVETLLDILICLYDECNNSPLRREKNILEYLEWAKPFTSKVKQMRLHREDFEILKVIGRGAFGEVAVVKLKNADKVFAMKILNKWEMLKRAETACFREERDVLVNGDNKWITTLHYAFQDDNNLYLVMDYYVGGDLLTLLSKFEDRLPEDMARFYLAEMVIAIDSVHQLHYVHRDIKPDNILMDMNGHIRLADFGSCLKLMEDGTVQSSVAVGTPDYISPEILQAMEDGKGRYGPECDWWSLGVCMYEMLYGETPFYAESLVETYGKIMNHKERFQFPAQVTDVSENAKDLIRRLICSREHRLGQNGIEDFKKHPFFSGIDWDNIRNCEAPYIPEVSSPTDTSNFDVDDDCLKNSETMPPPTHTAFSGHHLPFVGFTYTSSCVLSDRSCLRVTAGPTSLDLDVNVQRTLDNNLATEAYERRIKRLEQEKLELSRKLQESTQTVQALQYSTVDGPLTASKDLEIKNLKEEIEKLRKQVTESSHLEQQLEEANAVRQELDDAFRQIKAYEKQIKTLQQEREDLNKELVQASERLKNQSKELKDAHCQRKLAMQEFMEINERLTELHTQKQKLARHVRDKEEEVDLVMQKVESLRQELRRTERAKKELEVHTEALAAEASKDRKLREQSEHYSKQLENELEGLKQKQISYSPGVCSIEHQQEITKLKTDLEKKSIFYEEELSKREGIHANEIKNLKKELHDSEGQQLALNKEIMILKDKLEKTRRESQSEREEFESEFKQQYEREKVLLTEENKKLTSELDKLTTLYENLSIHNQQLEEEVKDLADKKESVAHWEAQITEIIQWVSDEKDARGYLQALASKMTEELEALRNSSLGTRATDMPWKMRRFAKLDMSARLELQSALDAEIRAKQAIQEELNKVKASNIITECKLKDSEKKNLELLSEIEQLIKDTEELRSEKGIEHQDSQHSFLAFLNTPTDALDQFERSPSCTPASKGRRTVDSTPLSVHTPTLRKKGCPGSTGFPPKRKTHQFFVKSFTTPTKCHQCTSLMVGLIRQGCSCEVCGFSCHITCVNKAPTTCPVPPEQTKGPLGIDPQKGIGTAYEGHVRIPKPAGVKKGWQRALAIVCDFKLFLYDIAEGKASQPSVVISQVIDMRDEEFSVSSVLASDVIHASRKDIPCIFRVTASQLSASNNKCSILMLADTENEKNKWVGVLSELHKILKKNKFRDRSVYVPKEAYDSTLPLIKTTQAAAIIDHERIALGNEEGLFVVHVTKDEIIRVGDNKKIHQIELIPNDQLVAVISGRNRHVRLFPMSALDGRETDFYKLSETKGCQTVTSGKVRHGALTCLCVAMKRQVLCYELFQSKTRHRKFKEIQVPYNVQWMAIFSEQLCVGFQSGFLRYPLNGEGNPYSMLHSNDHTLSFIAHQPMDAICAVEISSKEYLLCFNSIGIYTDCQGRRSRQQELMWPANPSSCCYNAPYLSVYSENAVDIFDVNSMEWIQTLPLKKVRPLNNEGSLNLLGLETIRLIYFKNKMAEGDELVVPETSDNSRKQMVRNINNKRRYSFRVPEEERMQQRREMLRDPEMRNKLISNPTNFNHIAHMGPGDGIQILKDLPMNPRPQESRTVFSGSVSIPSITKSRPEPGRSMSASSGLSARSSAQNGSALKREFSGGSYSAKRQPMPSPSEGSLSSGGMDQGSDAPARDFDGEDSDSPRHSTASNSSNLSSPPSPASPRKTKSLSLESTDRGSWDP
active: volasertib -0.86
inactive: [1] 0.151 | [2] -0.079 | [3] 0.01 | [4] -0.015 | Nexturastat A 0.123 | vemurafenib 0.004 | [5] 0.141 | [6] -0.013 | givinostat 0.051 | barasertib 0.04 | [7] -0.021 | [8] 0.053 | epoxomicin 0.001 | [9] 0.002 | [10] 0 | [11] 0.042 | rosiglitazone 0.026 | [12] 0.078 | [13] -0.359

CNOT2 (UniProt Q9NZN8)
Chain of UniProt Q9NZN8 (Q9NZN8 whole entry, looked up): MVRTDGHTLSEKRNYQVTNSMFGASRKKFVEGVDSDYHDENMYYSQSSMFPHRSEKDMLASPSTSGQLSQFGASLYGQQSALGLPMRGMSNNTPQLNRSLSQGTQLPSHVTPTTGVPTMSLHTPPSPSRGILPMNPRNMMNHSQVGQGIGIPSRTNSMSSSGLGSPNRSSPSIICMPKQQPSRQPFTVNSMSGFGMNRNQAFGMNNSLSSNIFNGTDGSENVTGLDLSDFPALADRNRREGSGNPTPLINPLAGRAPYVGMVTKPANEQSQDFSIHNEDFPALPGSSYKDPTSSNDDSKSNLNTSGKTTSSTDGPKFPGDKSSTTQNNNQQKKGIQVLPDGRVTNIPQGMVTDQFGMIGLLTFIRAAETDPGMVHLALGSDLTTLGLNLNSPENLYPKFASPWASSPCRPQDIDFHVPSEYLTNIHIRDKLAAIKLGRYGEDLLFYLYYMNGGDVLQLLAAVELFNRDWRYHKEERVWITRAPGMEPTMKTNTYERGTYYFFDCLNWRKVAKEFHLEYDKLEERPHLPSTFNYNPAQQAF
inactive: [1] -0.075 | [2] 0.136 | [3] -0.027 | [4] 0.008 | Nexturastat A 0.017 | vemurafenib -0.03 | [5] 0.006 | [6] -0.018 | givinostat 0.059 | barasertib 0.01 | [7] -0.035 | volasertib -0.168 | [8] 0.021 | epoxomicin -0.034 | [9] -0.05 | [10] 0.085 | [11] 0.015 | rosiglitazone 0.007 | [12] 0.062 | [13] -0.027

CAMKK2 (UniProt Q96RR4)
Chain of UniProt Q96RR4 (Q96RR4 whole entry, looked up): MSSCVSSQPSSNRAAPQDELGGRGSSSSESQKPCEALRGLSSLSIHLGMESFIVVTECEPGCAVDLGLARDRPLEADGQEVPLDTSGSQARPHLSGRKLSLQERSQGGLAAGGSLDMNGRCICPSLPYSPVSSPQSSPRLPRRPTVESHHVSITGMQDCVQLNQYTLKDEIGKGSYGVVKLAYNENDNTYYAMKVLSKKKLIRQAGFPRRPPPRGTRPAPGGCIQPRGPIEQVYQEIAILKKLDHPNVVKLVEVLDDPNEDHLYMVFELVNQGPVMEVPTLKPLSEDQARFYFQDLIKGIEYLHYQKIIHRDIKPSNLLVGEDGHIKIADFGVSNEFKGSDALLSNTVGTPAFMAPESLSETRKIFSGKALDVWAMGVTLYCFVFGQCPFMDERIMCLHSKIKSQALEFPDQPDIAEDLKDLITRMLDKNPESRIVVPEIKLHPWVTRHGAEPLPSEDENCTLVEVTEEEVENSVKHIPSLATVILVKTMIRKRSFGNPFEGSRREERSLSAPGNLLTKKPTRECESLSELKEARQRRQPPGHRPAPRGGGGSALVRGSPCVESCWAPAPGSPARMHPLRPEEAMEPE
inactive: [1] 0.022 | [2] 0.024 | [3] -0.044 | [4] -0.009 | Nexturastat A 0.154 | vemurafenib 0.037 | [5] -0.043 | [6] 0.277 | givinostat -0.017 | barasertib 0.058 | [7] 0.374 | [8] 0.014 | epoxomicin 0.211 | [9] 0.114 | [10] -0.093 | [11] 0.145 | rosiglitazone 0.072 | [12] -0.008 | [13] 0.045
active: volasertib 0.617

CDC123 (UniProt O75794)
Chain of UniProt O75794 (O75794 whole entry, looked up): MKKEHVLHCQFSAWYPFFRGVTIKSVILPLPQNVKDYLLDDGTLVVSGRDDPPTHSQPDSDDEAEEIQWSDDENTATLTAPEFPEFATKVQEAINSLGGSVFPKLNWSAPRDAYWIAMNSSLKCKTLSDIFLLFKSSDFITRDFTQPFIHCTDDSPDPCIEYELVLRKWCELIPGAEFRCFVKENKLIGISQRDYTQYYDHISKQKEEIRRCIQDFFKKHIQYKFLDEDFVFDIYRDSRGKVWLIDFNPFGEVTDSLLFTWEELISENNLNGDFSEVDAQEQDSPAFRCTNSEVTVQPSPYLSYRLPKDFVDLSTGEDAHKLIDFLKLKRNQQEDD
inactive: [1] -0.033 | [2] 0.006 | [3] 0.043 | [4] 0.048 | Nexturastat A 0.013 | vemurafenib 0.011 | [5] 0.02 | [6] 0.038 | givinostat -0.01 | barasertib 0.028 | [7] 0.06 | volasertib -0.002 | [8] 0.07 | epoxomicin 0.137 | [9] -0.012 | [10] -0.021 | [11] 0.015 | rosiglitazone 0.034 | [12] -0.009 | [13] -0.1

CSE1L (UniProt P55060)
inactive: [1] 0.021 | [2] -0.006 | [3] 0.068 | [4] 0.083 | Nexturastat A -0.068 | vemurafenib 0.029 | [5] 0.063 | [6] 0.009 | givinostat 0.004 | barasertib 0.042 | [8] 0.047 | epoxomicin 0.03 | [9] 0.002 | [10] -0.068 | [11] 0.008 | rosiglitazone 0.047 | [12] -0.095 | [13] -0.181
active: [7] -0.209 | volasertib -0.403

CDK9 isoform 2 (UniProt P50750)
inactive: [1] 0.053 | [2] -0.067 | [3] -0.001 | [4] -0.084 | Nexturastat A 0.155 | vemurafenib -0.052 | [5] 0.024 | [6] 0.036 | givinostat 0.014 | barasertib 0.002 | [7] -0.01 | volasertib 0.078 | [8] 0.064 | epoxomicin -0.06 | [9] 0.016 | [10] -0.092 | [11] -0.042 | rosiglitazone -0.019 | [12] 0.178 | [13] 0.205

CLPTM1L (UniProt Q96KA5)
inactive: [1] -0.014 | [2] 0.01 | [3] 0.03 | [4] 0.022 | Nexturastat A -0.032 | vemurafenib 0.045 | [5] 0.016 | [6] -0.015 | givinostat 0.009 | barasertib 0.021 | [7] -0.067 | volasertib -0.185 | [8] 0.005 | epoxomicin 0.013 | [9] 0.009 | [10] -0.051 | [11] 0.023 | rosiglitazone 0.054 | [12] -0.023 | [13] -0.188

CERS2 (UniProt Q96G23)
Chain of UniProt Q96G23 (Q96G23 whole entry, looked up): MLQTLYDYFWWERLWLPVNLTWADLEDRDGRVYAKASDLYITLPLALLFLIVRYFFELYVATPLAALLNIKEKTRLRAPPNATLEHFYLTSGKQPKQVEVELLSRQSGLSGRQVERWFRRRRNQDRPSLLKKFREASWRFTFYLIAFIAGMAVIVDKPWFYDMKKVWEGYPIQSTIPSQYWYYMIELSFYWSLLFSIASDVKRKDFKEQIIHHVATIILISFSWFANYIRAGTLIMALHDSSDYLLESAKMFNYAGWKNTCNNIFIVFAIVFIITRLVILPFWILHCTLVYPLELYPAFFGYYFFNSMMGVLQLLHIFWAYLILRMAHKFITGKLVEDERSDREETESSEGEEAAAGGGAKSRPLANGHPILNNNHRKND
active: [13] -0.46
inactive: [1] -0.02 | [2] 0.015 | [3] 0.036 | [4] 0.019 | Nexturastat A -0.083 | vemurafenib -0.018 | [5] 0.101 | [6] -0.013 | givinostat -0.038 | barasertib -0.002 | [7] -0.148 | volasertib -0.133 | [8] 0.011 | epoxomicin 0.03 | [9] -0.004 | [10] -0.001 | [11] 0.001 | rosiglitazone 0.088 | [12] 0.007

CAVIN1 (UniProt Q6NZI2)
Chain of UniProt Q6NZI2 (Q6NZI2 whole entry, looked up): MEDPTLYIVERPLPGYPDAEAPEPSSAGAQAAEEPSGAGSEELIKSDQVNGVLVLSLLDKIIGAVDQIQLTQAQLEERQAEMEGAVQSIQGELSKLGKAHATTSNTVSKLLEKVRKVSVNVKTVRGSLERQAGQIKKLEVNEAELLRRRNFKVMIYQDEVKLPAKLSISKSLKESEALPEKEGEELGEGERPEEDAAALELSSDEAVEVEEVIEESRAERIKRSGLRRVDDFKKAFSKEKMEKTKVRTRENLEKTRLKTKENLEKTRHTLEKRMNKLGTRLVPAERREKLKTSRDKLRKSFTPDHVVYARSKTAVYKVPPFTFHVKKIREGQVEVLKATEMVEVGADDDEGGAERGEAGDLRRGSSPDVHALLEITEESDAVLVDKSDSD
inactive: [1] 0.024 | [2] -0.066 | [3] -0.051 | [4] -0.027 | Nexturastat A 0.186 | vemurafenib -0.068 | [5] -0.047 | [6] 0.073 | givinostat 0.041 | barasertib -0.058 | [7] 0.072 | volasertib 0.182 | [8] -0.007 | epoxomicin -0.125 | [9] 0.013 | [10] 0.085 | [11] -0.06 | rosiglitazone -0.037 | [12] 0.124 | [13] -0.074

CDKN2AIP (UniProt Q9NXV6)
Chain of UniProt Q9NXV6 (Q9NXV6 whole entry, looked up): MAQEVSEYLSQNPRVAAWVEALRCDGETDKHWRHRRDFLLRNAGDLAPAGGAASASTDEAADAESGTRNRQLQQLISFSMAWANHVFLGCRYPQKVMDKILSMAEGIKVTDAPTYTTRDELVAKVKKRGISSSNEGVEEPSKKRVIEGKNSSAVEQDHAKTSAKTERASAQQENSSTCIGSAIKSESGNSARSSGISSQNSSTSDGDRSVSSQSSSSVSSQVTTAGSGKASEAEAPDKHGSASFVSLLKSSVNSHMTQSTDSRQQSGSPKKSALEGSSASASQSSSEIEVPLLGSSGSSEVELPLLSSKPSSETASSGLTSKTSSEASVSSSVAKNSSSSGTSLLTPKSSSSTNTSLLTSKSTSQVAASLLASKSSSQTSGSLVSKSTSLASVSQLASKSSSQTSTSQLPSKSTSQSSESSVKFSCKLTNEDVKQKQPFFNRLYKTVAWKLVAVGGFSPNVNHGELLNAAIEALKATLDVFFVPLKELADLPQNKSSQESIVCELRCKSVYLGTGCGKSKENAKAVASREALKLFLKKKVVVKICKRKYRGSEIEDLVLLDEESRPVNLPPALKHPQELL
inactive: [1] 0.046 | [2] -0.01 | [3] -0.076 | [4] 0.008 | Nexturastat A 0.052 | vemurafenib 0.043 | [5] -0.053 | [6] 0.023 | givinostat 0.012 | barasertib -0.017 | [7] 0.096 | volasertib 0.057 | [8] -0.001 | epoxomicin 0.095 | [9] -0.017 | [10] 0.008 | [11] 0.046 | rosiglitazone 0.025 | [12] 0.03 | [13] 0.094

COX5A (UniProt P20674)
Chain of UniProt P20674 (P20674 whole entry, looked up): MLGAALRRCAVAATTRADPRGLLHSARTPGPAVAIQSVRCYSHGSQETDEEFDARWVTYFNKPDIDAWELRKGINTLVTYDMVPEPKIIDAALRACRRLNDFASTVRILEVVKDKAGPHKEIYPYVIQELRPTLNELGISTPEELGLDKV
inactive: [1] -0.005 | [2] -0.074 | [3] 0 | [4] -0.016 | Nexturastat A 0.072 | vemurafenib 0.165 | [5] -0.114 | [6] -0.093 | givinostat -0.092 | barasertib 0.085 | [7] 0.048 | volasertib -0.08 | [8] -0.081 | epoxomicin 0.234 | [9] -0.018 | [10] 0.072 | [11] -0.001 | rosiglitazone -0.042 | [12] -0.063 | [13] 0.269

CCDC9 (UniProt Q9Y3X0)
inactive: [1] -0.042 | [2] 0.007 | [3] 0.019 | [4] 0.055 | Nexturastat A 0.119 | vemurafenib -0.007 | [5] -0.009 | [6] -0.004 | givinostat -0.069 | barasertib 0.021 | [7] 0.081 | volasertib 0.127 | [8] -0.051 | epoxomicin -0.018 | [9] 0.032 | [10] 0.051 | [11] 0.002 | rosiglitazone 0.021 | [12] 0.025 | [13] 0.009

CHCHD4 isoform 2 (UniProt Q8N4Q1)
active: [13] 0.795
inactive: [1] 0.373 | [2] 0.001 | [3] 0.157 | [4] -0.035 | Nexturastat A -0.026 | vemurafenib -0.015 | [5] 0.412 | [6] -0.063 | givinostat 0.029 | barasertib -0.024 | [7] -0.009 | volasertib -0.125 | [8] -0.096 | epoxomicin -0.186 | [9] -0.034 | [10] 0.231 | [11] -0.023 | rosiglitazone -0.007 | [12] -0.107

CHMP4B (UniProt Q9H444)
inactive: [1] 0.181 | [2] 0.008 | [3] -0.073 | [4] 0.007 | Nexturastat A -0.04 | vemurafenib -0.036 | [5] -0.126 | [6] -0.02 | givinostat -0.061 | barasertib 0.001 | [7] -0.05 | volasertib 0.062 | [8] -0.044 | epoxomicin -0.008 | [9] 0.043 | [10] -0.065 | [11] -0.053 | rosiglitazone -0.031 | [12] -0.057 | [13] -0.033

COMMD2 (UniProt Q86X83)
inactive: [1] -0.014 | [2] -0.051 | [3] 0.007 | [4] 0.035 | Nexturastat A 0.022 | vemurafenib 0.023 | [5] 0.159 | [6] 0.019 | givinostat 0.11 | barasertib 0.053 | [7] -0.004 | volasertib -0.264 | [8] 0.07 | epoxomicin -0.088 | [9] -0.022 | [10] -0.005 | [11] -0.108 | rosiglitazone 0.134 | [12] 0 | [13] -0.209

— the supplement of paper PMC10849652
